This is a sample that favours compounds with a hit; in the whole collection about 4.2% have one here.
TIM10 inh: growth inhibitors of isogenic TIM10 control yeast, primary screen, counter-screen for tim10-1 yeast inhibitor project, luminescence, uHTS. inhibition, % at 10 µM. AID 463195, 2010. actives 1.4% (n = 330,000). S. cerevisiae TIM10 strain growth, BacTiter-Glo luminescence, 24 h;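 active means inhibition of 40% or more at the single tested concentration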;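 further: wild-type TIM10 isogenic control strain grown at permissive 25 °C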
tim10-1 inh: growth inhibitors of tim10-1 mutant yeast, primary screen, luminescence, uHTS; actives 2.2% (n = 330,000); S. cerevisiae tim10-1 ts strain growth, BacTiter-Glo, 24 h; inhibition, % at 20 µM;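 active means inhibition of at least 40%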;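 further: mutant grown at 25 °C; 0% = DMSO wells with yeast and 100% = wells holding no yeast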
NALP1 yeast inh: NALP1 inflammasome inhibitors in reconstituted yeast, colorimetric, S. cerevisiae, triplicate retest. S. cerevisiae NALP1/ASC/caspase-1 growth, X-gal OD620, 72 h. inhibition, % at 10 µM. actives 0.61% (n = 280,000). AID 2071, 2009; in the data active means inhibition mostly above about 24%, no sharp cut-off; inactive means mostly below about 32%
tim23-1 inh: growth inhibitors of tim23-1 mutant yeast, primary screen, luminescence, uHTS. S. cerevisiae tim23-1 growth, BacTiter-Glo luminescence, 24 h. inhibition, % at 20 µM. actives 1.3% (n = 330,000). AID 463212, 2010;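 active means growth inhibition of the mutant yeast at or above 50%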;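 further: temperature-sensitive mutant grown at 25 °C; plate controls were DMSO-treated mutant yeast for no effect and medium wells lacking yeast for full effect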
NALP3 yeast inh: NALP3 inflammasome inhibitors in reconstituted yeast, primary screen, luminescence, uHTS | Yeast reconstituted NLRP3/ASC/caspase-1, beta-gal luminescence, 24 h | inhibition, % at 10 µM | actives 0.39% (n = 330,000);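 active means inhibition of 50% or more; inactive means inhibition below 50%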;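 further: plate controls were induced DMSO wells for no effect and uninduced yeast grown without galactose for full effect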
V-ATPase pHluor: regulators of yeast V-ATPase proton pumping, primary screen, pHLuorin cytosolic pH fluorescence; S. cerevisiae; response, % at 10 µM; actives 0.37% (n = 350,000); AID 504577, 2011; in the data active means response mostly above about 7.3%, no sharp cut-off; inactive means mostly below about 5.4%; further: actives read high
* marks the source's active call; other numbers are inactive results.

What do the screens show for `Cc1ccc(S(=O)(=O)NCC2CCC(C(=O)NCc3ccc4c(c3)OCO4)CC2)cc1` (configuration not stated)?
TIM10 inh: -10; tim10-1 inh: -11; NALP1 yeast inh: 41*; tim23-1 inh: 7; NALP3 yeast inh: 1; V-ATPase pHluor: 2

Results for COc1cccc2sc(N3CCN(C(=O)c4ccco4)CC3)nc12 ?
TIM10 inh: 18; tim10-1 inh: 24; tim23-1 inh: 24; NALP3 yeast inh: 21; V-ATPase pHluor: -1

What do the screens show for `c1ccc(Oc2cc(-n3cncn3)ncn2)cc1`?
TIM10 inh: 7; tim10-1 inh: 25; NALP1 yeast inh: 22; tim23-1 inh: 11; NALP3 yeast inh: -5; V-ATPase pHluor: 0

What do the screens show for `Cc1ccc(N2CCN(CC(=O)Nc3c(C(=O)C4CC4)oc4ccccc34)CC2)cc1`?
NALP1 yeast inh: 47*

Results for CCC(C(=O)OCC(=O)N1C(C)CCCC1C)c1ccccc1 (configuration not stated) ?
TIM10 inh: -7; tim10-1 inh: 21; NALP1 yeast inh: -1; tim23-1 inh: 2; NALP3 yeast inh: -1; V-ATPase pHluor: 284*

Results for CN(c1ccc(Br)cc1)S(=O)(=O)c1ccc2[nH]cc(C(=O)NCCN3CCOCC3)c(=O)c2c1 ?
TIM10 inh: 0; tim10-1 inh: -1; NALP1 yeast inh: -6; tim23-1 inh: -13; NALP3 yeast inh: 17; V-ATPase pHluor: 6

What do the screens show for `O=C(NCc1ccccn1)C1CCCN(S(=O)(=O)c2cccc3nsnc23)C1` (configuration not stated)?
TIM10 inh: -2; tim10-1 inh: 0; NALP1 yeast inh: 32*; tim23-1 inh: 5; NALP3 yeast inh: 1; V-ATPase pHluor: 1

What do the screens show for `CCOc1ccc2c(c1)C(=O)c1cc(OCC(=O)O)ccc1-2`?
TIM10 inh: -8; tim10-1 inh: -7; NALP1 yeast inh: 17; tim23-1 inh: 8; NALP3 yeast inh: -8; V-ATPase pHluor: 5

How did Cc1cc(/C=N\NC(=O)CC(=O)NC2CCCCC2)c(C)n1-c1cccc(Cl)c1Cl do in these assays?
TIM10 inh: 8; tim10-1 inh: 10; NALP1 yeast inh: 22; tim23-1 inh: 27; NALP3 yeast inh: 21; V-ATPase pHluor: -5

How did CN(C)Cc1c(O)ccc2c1O/C(=C\C=C\c1ccccc1)C2=O do in these assays?
TIM10 inh: -6; tim10-1 inh: -6; NALP1 yeast inh: 44*; tim23-1 inh: 16; NALP3 yeast inh: 9; V-ATPase pHluor: 1

What do the screens show for `Cc1ccc2nc(SCC(=O)N3CCC(Cc4ccccc4)CC3)nc(=O)n2c1`?
TIM10 inh: 2; tim10-1 inh: 28; tim23-1 inh: 13; NALP3 yeast inh: 17; V-ATPase pHluor: 2

How did CN(CC1CCOCC1)C(=O)CC1C(=O)NCCN1Cc1ccc(F)c(F)c1 (configuration not stated) do in these assays?
TIM10 inh: -7; tim10-1 inh: -12; NALP1 yeast inh: 9; tim23-1 inh: -13; NALP3 yeast inh: -1; V-ATPase pHluor: -2

What do the screens show for `CCc1cc(=O)oc2cc(OC(C)=O)cc(OC(C)=O)c12`?
TIM10 inh: -3; tim10-1 inh: 9; NALP1 yeast inh: 27*; tim23-1 inh: -3; NALP3 yeast inh: 10; V-ATPase pHluor: 2

Results for S=C(c1ccc(-c2cccc(Cl)c2)o1)N1CCCCC1 ?
TIM10 inh: 29; tim10-1 inh: 26; NALP1 yeast inh: 38*; tim23-1 inh: 28; NALP3 yeast inh: 5; V-ATPase pHluor: 1

How did COc1ccccc1N1CCN(CC(O)COc2ccc3c(c2)OCO3)CC1 (configuration not stated) do in these assays?
TIM10 inh: -2; tim10-1 inh: 5; NALP1 yeast inh: 23*; tim23-1 inh: -5; NALP3 yeast inh: 3; V-ATPase pHluor: -3

How did CCn1c(COc2ccccc2C)nnc1SCC(=O)OC do in these assays?
TIM10 inh: 3; tim10-1 inh: 12; NALP1 yeast inh: 22*; tim23-1 inh: 5; NALP3 yeast inh: -25; V-ATPase pHluor: -2

How did O=C(c1ccccc1)c1c2c(cc3sc4ccccc4[n+]13)-c1cccc3cccc-2c13 do in these assays?
NALP1 yeast inh: 58*; V-ATPase pHluor: -1

How did CCOC(=O)c1ccc(NC(=S)N(CCCN2CCCCC2)Cc2ccco2)cc1 do in these assays?
TIM10 inh: 1; tim10-1 inh: 10; NALP1 yeast inh: 44*; tim23-1 inh: 4; NALP3 yeast inh: 6; V-ATPase pHluor: -2

How did COc1ccc(-c2[nH]ncc2CNCCCSC)cc1F do in these assays?
TIM10 inh: -6; tim10-1 inh: -8; NALP1 yeast inh: 2; tim23-1 inh: 14; NALP3 yeast inh: -7; V-ATPase pHluor: 14*

How did CC1CC(C)CN(S(=O)(=O)c2ccc3c(c2)CC(C)N3C(=O)C2CC2)C1 (configuration not stated) do in these assays?
TIM10 inh: 12; tim10-1 inh: 20; NALP1 yeast inh: 22; tim23-1 inh: 27; NALP3 yeast inh: 6; V-ATPase pHluor: 0

Results for COc1ccccc1C1=NOC(COc2ccc3c(C)cc(=O)oc3c2)C1 (configuration not stated) ?
TIM10 inh: -9; tim10-1 inh: 13; NALP1 yeast inh: 40*; tim23-1 inh: 27; NALP3 yeast inh: 18; V-ATPase pHluor: -2

Results for Nc1nc2ccccc2n1/N=C/c1cccnc1 ?
TIM10 inh: 10; tim10-1 inh: 1; tim23-1 inh: -35; NALP3 yeast inh: 8; V-ATPase pHluor: 0

Results for COC(=O)c1ccccc1SC1CC(=O)N(c2ccccc2)C1=O (configuration not stated) ?
TIM10 inh: 13; tim10-1 inh: 26; NALP1 yeast inh: 78*; tim23-1 inh: 31; NALP3 yeast inh: 11; V-ATPase pHluor: -3

How did Cc1ccc(C2N(c3ccc(F)cc3)C(=O)C3CCCN32)cc1 (configuration not stated) do in these assays?
TIM10 inh: -1; tim10-1 inh: -12; NALP1 yeast inh: 44*; tim23-1 inh: -6; NALP3 yeast inh: 9; V-ATPase pHluor: 0

How did O=c1cc(-c2cccs2)oc2ccc(Cl)cc12 do in these assays?
TIM10 inh: 6; tim10-1 inh: 25; NALP1 yeast inh: -3; tim23-1 inh: 34; NALP3 yeast inh: 28; V-ATPase pHluor: 4

What do the screens show for `Cn1nc(C(=O)Nc2cccc(S(N)(=O)=O)c2)c2ccccc2c1=O`?
TIM10 inh: -22; tim10-1 inh: 5; NALP1 yeast inh: 40*; tim23-1 inh: -5; NALP3 yeast inh: 8; V-ATPase pHluor: -2

How did Cc1cccc(Nc2ncc3c(n2)CC(c2ccco2)CC3=O)c1 (configuration not stated) do in these assays?
TIM10 inh: 14; tim10-1 inh: 25; NALP1 yeast inh: -29; tim23-1 inh: 22; NALP3 yeast inh: 27; V-ATPase pHluor: -3

How did CCCC(C)c1nnc(NC(=O)C2CCCO2)s1 (configuration not stated) do in these assays?
TIM10 inh: 4; tim10-1 inh: 2; NALP1 yeast inh: 33*; tim23-1 inh: 3; NALP3 yeast inh: 24; V-ATPase pHluor: -1

From PubChem
